Measurements published in PubChem BioAssay (NCI).
Where “and” joins values, the source holds several entries; their conditions need not be identical. Equal values may be shown once. Compounds without any hit were thinned out: in the full panel of roughly 83,000, 20% have a hit.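 Treatment: one concentration, 48 hours, 96-well format. Scoring: percent growth, with anything below 10 considered active.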 Calls of active or inactive are those of the source.

test system: T-47D breast; test: NCI-60 one-dose screen, 48 h (100 = growth as untreated, 0 = no growth, -100 = all killed); settings: 10 µM unless noted

Row | SMILES | growth
1 | CN1CNC(=O)NC1 | 112% (inactive) and 100% (inactive)
2 | CC1CCC2(OC1)OC1CC3C4CC=C5CC(O)CCC5(C)C4CCC3(C)C1C2C (centres undefined) | 106% (inactive)
3 | COc1cc(C(O)C2C(=O)OCC2C2(c3ccc4c(c3)OCO4)SCCCS2)cc(OC)c1OC (centres undefined) | 107% (inactive)
4 | Nc1nc(N)c2[nH]cnc2n1 | 59.1% (inactive)
5 | Cn1cnc([N+](=O)[O-])c1Sc1ncn[nH]1 | 94.2% (inactive)
6 | O=c1[nH]cnc2c1ncn2C1OC(CO)C(O)C1O (centres undefined) | 103% (inactive) and 107% (inactive) and 90.2% (inactive)
7 | CC(=O)OCC1OC(OC(C)=O)C(OC(C)=O)C(OC(C)=O)C1OC(C)=O (centres undefined) | 97.7% (inactive) and 101% (inactive)
8 | O=C1c2c(O)ccc(O)c2C(=O)c2c(NCCNCCO)ccc(NCCNCCO)c21 | -24% (active) and -46.9% (active)
9 | CCCCCCCCCCCCCCCCC(C(=O)O)C(O)(CC(=O)O)C(=O)O (centres undefined) | 98.2% (inactive) and 4.81% (active)
10 | Nc1cc(N)c(N)cc1N | 81.7% (inactive)
11 | O=[N+]([O-])c1cccc(SSc2cccc([N+](=O)[O-])c2)c1 | 76.9% (inactive)
12 | Oc1ccc(Cc2ccccc2Cl)c(O)c1 | 83.9% (inactive)
13 | OCCN1CCCCCCC1 | 95.6% (inactive)
14 | CC1=C/C(O)CC(=O)Cc2nc(co2)C(=O)N2CCC=C2C(=O)OC(C(C)C)C(C)/C=C\C(=O)NC/C=C\1 (centres undefined) | 89.4% (inactive)
15 | COc1ccc2cc1Oc1ccc(cc1)C[C@H]1c3cc(c(OC)cc3CCN1C)Oc1c(OC)c(OC)cc3c1[C@H](C2)N(C)CC3 | 93.1% (inactive)
16 | O=C1OC(c2ccccc2)=N/C1=C\c1ccccc1 | 96.4% (inactive)
17 | COc1ccc(Nc2ccc3ccccc3c2)cc1 | 65.6% (inactive)

test system: BT-549 breast; test: as above; settings: 10 µM unless noted

Row | SMILES | growth
18 | NN1CCOC(c2ccccc2)C1 (centres undefined) | 102% (inactive)
19 | ClCCOCCOc1ccc(C2CCCCC2)cc1 | 95% (inactive)
20 | O=c1n(CC2CO2)c(=O)n(CC2CO2)c(=O)n1CC1CO1 (centres undefined) | 77.1% (inactive)
21 | Cc1ccc(S(=O)(=O)c2ccccc2)cc1 | 36.6% (inactive)
22 | O=C(/C=C/c1ccccc1)c1ccccc1 | 126% (inactive)
23 | Cc1cc(-c2ccc(N=Nc3ccc4c(S(=O)(=O)O)cc(S(=O)(=O)O)c(N)c4c3O)c(C)c2)ccc1N=Nc1ccc2c(S(=O)(=O)O)cc(S(=O)(=O)O)c(N)c2c1O | 86.1% (inactive)
24 | c1ccc(CNCCNCc2ccccc2)cc1 | 107% (inactive)
25 | Cc1cc2ccccc2cn1 | 106% (inactive) and 105% (inactive)
26 | OC1COC(OCc2ccccc2)C(O)C1O (centres undefined) | 105% (inactive)
27 | CCCCCCCCCCCCCCCc1ccc(N)c(OC2OC(CO)C(O)C(O)C2O)c1 (centres undefined) | 54.8% (inactive)
28 | O=C(O)CCCl | 113% (inactive)
29 | C#CCOC(=O)Nc1ccccc1 | 106% (inactive)
30 | CC(C)C(C)(C)c1ccc(O)cc1 | 110% (inactive)
31 | Cc1cc(-c2cc(C)c(O)c(C)c2)cc(C)c1O | 65.7% (inactive)
32 | CC1(C)COC(=S)N1 | 102% (inactive)
33 | CCOC(=O)c1c(C)cc(=O)oc1C | 97.3% (inactive)
34 | CC[C@H](CC[C@@H](C)[C@H]1CC[C@H]2[C@@H]3CC=C4C[C@@H](O)CC[C@]4(C)[C@H]3CC[C@]12C)C(C)C | 100% (inactive)
35 | CN1CNC(=O)NC1 | 97.8% (inactive) and 112% (inactive)
36 | CC1CCC2(OC1)OC1CC3C4CC=C5CC(O)CCC5(C)C4CCC3(C)C1C2C (centres undefined) | 130% (inactive)
37 | COc1cc(C(O)C2C(=O)OCC2C2(c3ccc4c(c3)OCO4)SCCCS2)cc(OC)c1OC (centres undefined) | 102% (inactive)
38 | Nc1nc(N)c2[nH]cnc2n1 | 96.8% (inactive)
39 | Cn1cnc([N+](=O)[O-])c1Sc1ncn[nH]1 | 101% (inactive)
40 | O=c1[nH]cnc2c1ncn2C1OC(CO)C(O)C1O (centres undefined) | 103% (inactive) and 123% (inactive) and 109% (inactive)
41 | CC(=O)OCC1OC(OC(C)=O)C(OC(C)=O)C(OC(C)=O)C1OC(C)=O (centres undefined) | 96.3% (inactive) and 103% (inactive)
42 | O=C1c2c(O)ccc(O)c2C(=O)c2c(NCCNCCO)ccc(NCCNCCO)c21 | -46.2% (active) and -85.9% (active)
43 | c1ccc(-c2nc3ccccc3s2)cc1 | 96.8% (inactive)
44 | CCCCCCCCCCCCCCCCC(C(=O)O)C(O)(CC(=O)O)C(=O)O (centres undefined) | 103% (inactive) and -46.4% (active)
